High-throughput results deposited in PubChem by The Scripps Research Institute Molecular Screening Center.
Shown are actives, neighbours in structure and some others; about 1.8% of the full set was active somewhere.
LYPLA2 counter: counter-screen for PME1 inhibitors: inhibitors of human LYPLA2. recombinant LYPLA2, FP-Rh probe fluorescence polarization. inhibition, % at 5.9 µM. hit rate 0.38% among 320,000;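 active = inhibition above the screen-wide mean plus 3 SD, limit set per campaign, cut at about 26% in these data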
PP1 inh: blocks human PP1-alpha phosphatase, a PP5 counter-screen. inhibition, % at 6.7 µM. P62136. hit rate 0.9% among 320,000. AID 2235. purified PP1alpha, OMFP fluorescence;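 active = inhibition above the mean inhibition of all tested compounds plus 3 SD, computed separately for each screening campaign, cut at about 15% in these data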
PP5 inh: blocks human protein phosphatase 5 activity | P53041 | purified PP5c, OMFP substrate fluorescence | inhibition, % at 6.7 µM | hit rate 0.18% among 320,000 | AID 1987;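 active = inhibition above the campaign's mean inhibition across all tested compounds plus 3 SD, cut at about 9.5% in these data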
LYPLA1 inh: LYPLA1 (human) inhibition in PME1 counter-screen. O75608. recombinant LYPLA1, FP-Rh probe fluorescence polarization. inhibition, % at 5.9 µM. hit rate 0.16% among 320,000;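 active = inhibition above the mean of all tested compounds plus 3 SD, set per campaign, cut at about 14% in these data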;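 also: inhibitors block serine hydrolase probe labeling of LYPLA1 so polarization falls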
Fam108B counter: Fam108B inhibition, counter-screen for RBBP9 inhibitors; recombinant Fam108B, FP-Rh probe fluorescence polarization; inhibition, % at 9.51 µM; hit rate 0.33% among 300,000; AID 1947;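 active = inhibition above the screen mean inhibition plus 3 SD, computed separately per campaign, cut at about 18% in these data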;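 also: inhibitors lower polarization as less probe binds the enzyme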
PME-1 inh: blocks human protein phosphatase methylesterase 1 | Q9Y570 | recombinant PME-1, FP-Rh probe fluorescence polarization | inhibition, % at 5.9 µM | hit rate 0.53% among 320,000 | AID 2130;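 active = inhibition above the campaign mean of all compounds plus 3 SD, cut at about 26% in these data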;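 also: competitive labeling of PME-1 active site by serine hydrolase directed probe; inhibitors block probe labeling so polarization falls and inhibition rises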
Target sequence (Q9Y570 whole entry, looked up): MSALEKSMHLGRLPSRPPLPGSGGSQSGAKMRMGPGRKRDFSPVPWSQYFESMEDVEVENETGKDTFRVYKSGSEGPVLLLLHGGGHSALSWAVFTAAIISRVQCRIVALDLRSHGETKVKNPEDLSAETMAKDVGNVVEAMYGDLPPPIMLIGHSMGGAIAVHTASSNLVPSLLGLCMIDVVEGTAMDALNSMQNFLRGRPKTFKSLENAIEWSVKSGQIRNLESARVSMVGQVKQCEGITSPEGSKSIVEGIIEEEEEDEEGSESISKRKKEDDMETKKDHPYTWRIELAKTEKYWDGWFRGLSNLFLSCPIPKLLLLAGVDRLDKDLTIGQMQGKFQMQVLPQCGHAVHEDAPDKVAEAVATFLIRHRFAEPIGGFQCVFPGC
PP1 confirm: confirmation of human PP1 phosphatase inhibitors. shares compounds with PP1 inh. purified PP1alpha, OMFP substrate fluorescence. inhibition, % at 6.7 µM. hit rate 52% among 1,900;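 active = mean PP1 inhibition above a set limit taken from the earlier primary screen, cut at about 15% in these data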
PP5 counter: counter-screen for PP1 inhibitors: human PP5 phosphatase inhibition | shares compounds with PP1 inh | purified PP5c, OMFP fluorescence | inhibition, % at 6.7 µM | hit rate 4% among 1,900;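 active = mean PP5 inhibition over triplicate wells above about 9.5% taken from the earlier PP1 screen, limit read from the data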
Each line names hits and unclear results; the compound was inactive in the other large screens (follow-up assays come after a bar, where shown).

O=[N+]([O-])c1ccc(N2CCN(S(=O)(=O)c3ccc(Cl)cc3)CC2)cc1NCc1cccnc1	PP1 inh 19 | PP1 confirm 16 | PP5 counter inactive
O=C1C(=O)N(CCS(=O)(=O)c2ccccc2)c2ccc(F)cc21	none
CNC(=O)N(O)C1N(/N=C/c2ccc(SC)cc2)C(=S)SC1(C)C (stereo unspecified)	none
CCC(C)Sc1ccc([C@@H]2[C@H]3C(=O)N(CC)C(=O)[C@H]3[C@]3(C(=O)OC)CCCCN23)cc1 (stereo partly specified)	none
Cc1ccccc1-n1nc(C(=O)O)cc1-c1ccccc1	PP1 inh 36 | PP1 confirm 33 | PP5 counter inactive
Cc1cc(C(=O)COc2cccnc2[N+](=O)[O-])c(C)n1Cc1cccs1	PP1 inh 18.2, PP5 inh 9.9 | PP1 confirm inactive | PP5 counter inactive
COc1cc(OC)cc(C(=O)Nc2ccc(-c3nc4ccccc4o3)cc2)c1	none
O=c1cc2oc3cc(O)c(O)cc3c(-c3ccccc3[N+](=O)[O-])c-2cc1O	PP1 inh 26 | PP1 confirm inactive | PP5 counter inactive
CCOC(=O)C1=C(CSc2nc3ccccc3s2)NC(=O)NC1c1ccc(OC)cc1 (stereo unspecified)	none
COC(=O)c1ccc(/C=N/Nc2nc(-c3ccccc3)cs2)cc1	none
O=C(O)c1cc(-c2ccccc2)n(-c2ccccc2)n1	PP1 inh 24 | PP1 confirm 28 | PP5 counter inactive
CCOc1ccc(NS(=O)(=O)c2ccc(C(=O)NCC(c3ccc(OC)cc3)N3CCCC3)cc2)cc1 (stereo unspecified)	none
Cc1c(NC(=O)c2cccnc2C(=O)O)cccc1C(=O)O	PP1 inh 25 | PP1 confirm inactive | PP5 counter inactive
CC(=O)c1ccc(NC(=O)C2CCCNC2=O)cc1 (stereo unspecified)	PP1 inh 21.6 | PP1 confirm inactive | PP5 counter inactive
CCCOc1ccc(/C=N/Nc2cc(N3CCOCC3)ncn2)c(O)c1	PP1 inh 27 | PP1 confirm 23 | PP5 counter inactive
Cc1ccsc1/C=N/NC(=O)c1cccnc1	none
CCOc1ccc(S(=O)(=O)N(CC)CC(=O)NCc2ccncc2)cc1	none
COc1ccc(/C=C/C(=O)NC(=S)Nc2cc([N+](=O)[O-])ccc2O)cc1OC	PP1 inh 43 | PP1 confirm 39 | PP5 counter inactive
COC(=O)c1sccc1NC(=O)C1C2C=CC(O2)C1C(=O)O (stereo unspecified)	none
Cc1ccc(C)c(C(C)NC(=O)C2C3CCC(O3)C2C(=O)O)c1 (stereo unspecified)	PP1 inh 80, PP5 inh 82 | PP1 confirm 33 | PP5 counter 43
COc1ccc(NC(=O)CSc2nc(O)cc(=O)n2-c2ccc(OC)cc2)cc1	PP1 inh 19.5 | PP1 confirm inactive | PP5 counter inactive
C=CCNc1nc(C(=O)OCC(=O)Nc2ccccc2C(F)(F)F)cs1	none (no result: Fam108B counter)
O=C(Nc1ccc(N2CCCC2)cc1)c1cc2ccccc2o1	PP1 inh 32.7 | PP1 confirm inactive | PP5 counter inactive
O=C(Nc1ccc(F)cc1)Nc1csc2ccccc12	none
CCOC(=O)C1CCCN(c2ccc(NC(=O)c3snc4c(=O)[nH]cnc34)cc2)C1 (stereo unspecified)	PP1 inh 22.6 | PP1 confirm 25.7 | PP5 counter inactive
COc1ccc(C(CCN2CCN(c3ccccc3)CC2)c2c(OC)cc(OC)c3c(-c4ccccc4)cc(=O)oc23)cc1 (stereo unspecified)	none
CCCN(Cc1nnc(-c2ccccc2Cl)o1)C(=O)c1oc2ccccc2c1C	none
O=C1C(Cl)=C(NCCCO)C(=O)c2ccccc21	none
Cc1c(C#N)c(N)nc2c3c(sc12)NC(=O)CC3c1ccc(Cl)cc1 (stereo unspecified)	none
NC(=S)Nc1ccc(C(F)(F)F)cc1Cl	none
COc1cc(NC(=O)C2C3CCC(O3)C2C(=O)O)cc(OC)c1 (stereo unspecified)	PP1 inh 76, PP5 inh 80 | PP1 confirm 21 | PP5 counter 30
O=C(COc1ccccc1)Nc1nnc(-c2ccc3c(c2)CCCC3)o1	PP1 inh 26 | PP1 confirm 27 | PP5 counter inactive
